Screens: PubChem BioAssay, several laboratories
Hits are enriched below; roughly 4.1% of the tested compounds scored in any of these assays.
tim23-1 inh: growth inhibitors of tim23-1 mutant yeast, primary screen, luminescence, uHTS. AID 463212, 2010. actives 1.3% (n = 330,000). S. cerevisiae tim23-1 growth, BacTiter-Glo luminescence, 24 h. inhibition, % at 20 µM;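 active = growth inhibition of the mutant yeast at or above 50%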;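 also: temperature-sensitive mutant grown at 25 °C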
NLRP3 yeast inh: NALP3 inflammasome inhibitors in reconstituted yeast, primary screen, luminescence, uHTS. Yeast reconstituted NLRP3/ASC/caspase-1, beta-gal luminescence, 24 h. inhibition, % at 10 µM. actives 0.39% (n = 330,000). AID 2825, 2010;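 active = inhibition of 50% or more; inactive = inhibition below 50%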
tim10-1 inh: growth inhibitors of tim10-1 mutant yeast, primary screen, luminescence, uHTS; S. cerevisiae tim10-1 ts strain growth, BacTiter-Glo, 24 h; inhibition, % at 20 µM; actives 2.2% (n = 330,000);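 active = inhibition of at least 40%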;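 also: mutant grown at 25 °C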
TIM10 inh: growth inhibitors of isogenic TIM10 control yeast, primary screen, counter-screen for tim10-1 yeast inhibitor project, luminescence, uHTS; S. cerevisiae TIM10 strain growth, BacTiter-Glo luminescence, 24 h; inhibition, % at 10 µM; actives 1.4% (n = 330,000); AID 463195, 2010;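 active = inhibition of 40% or more at the single tested concentration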;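 also: wild-type TIM10 isogenic control strain grown at permissive 25 °C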
PfHsp90 yeast 2: growth inhibition of PfHsp90-expressing yeast, primary screen, antimalarial PfHsp90 inhibitor project, S. cerevisiae, BacTiter-Glo luminescence, single point, set 2; inhibition, % at 9.4 µM; actives 0.32% (n = 310,000); BacTiter-Glo ATP, 48 h; yeast lacking PDR1 and PDR3 efflux regulators; AID 504621, 2011;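 active = every replicate shows inhibition above about 80%, whatever the replicate mean, limit read from the data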
NALP1 inh: NALP1 inflammasome inhibitors in reconstituted yeast, colorimetric, S. cerevisiae, triplicate retest; actives 0.61% (n = 280,000); AID 2071, 2009; S. cerevisiae NALP1/ASC/caspase-1 growth, X-gal OD620, 72 h; inhibition, % at 10 µM; in the data active = inhibition mostly above about 24%, no sharp cut-off; inactive = mostly below about 32%
NALP3 yeast conf: NALP3 inhibitors retested in yeast, confirmation, luminescence, single concentration | shares compounds with NLRP3 yeast inh | yeast expressing human NALP3 | inhibition, % at 10 µM | actives 81% (n = 1,300) | AID 435006, 2010; in the data active = inhibition above about 48%
Casp1-ASC yeast: CASP1-PYCARD signaling inhibition in yeast, confirmatory test, counterassay for NLRP3 inhibitor program, one-dose; inhibition, % at 10 µM; actives 66% (n = 1,000); shares compounds with NLRP3 yeast inh; yeast expressing Caspase-1-ASC, luminescence counter screen
NALP3 retest: NALP3 inhibitors in yeast, repeat test, confirmation, luminescence, single concentration, retest; shares compounds with NLRP3 yeast inh; AID 488794, 2010; inhibition, % at 10 µM; yeast expressing human NALP3, luminescence read-out; actives 53% (n = 1,000)
Numbers stand for hits; . = inactive; / = no result shown. Rule as the data show it, unless noted: active = inhibition above about 50%; inactive = the rest.

SMILES	tim23-1 inh	NLRP3 yeast inh	tim10-1 inh	TIM10 inh	PfHsp90 yeast 2	NALP1 inh	NALP3 yeast conf	Casp1-ASC yeast	NALP3 retest
C#CCOCCOCCOCCNc1nc(N2CCN(C(=O)Cn3cc(CCCCN)nn3)CC2)nc(N2CCN(C(=O)Cn3cc(CCCN=C(N)N)nn3)CC2)n1	.	.	.	.	.	/	/	/	/
Cc1nc(-c2cccc(NC(=O)c3cccs3)c2)cs1	.	.	.	.	.	.	/	/	/
COc1ccc(C(C)(C)C)cc1NC(=O)c1cncc(Br)c1	.	56	.	.	/	.	62	58	55
O=S(=O)(c1ccc(Cl)cc1)n1ccc2cccnc21	.	61.5	.	.	/	.	61.4	56.2	.
O=C(NCc1nnnn1-c1ccc(F)c(F)c1)c1ccc2c(c1)OCO2	.	.	.	.	/	/	/	/	/
COc1cc2c(cc1OC)C(NC(=O)c1ccc(C)cc1)CC2=O (stereo not drawn)	.	.	.	.	.	.	/	/	/
COc1ccc(Cl)cc1C(=O)Nc1ccc2c(c1)OCCO2	.	.	.	.	.	.	/	/	/
CCn1c(=O)c(C(=O)NNC(=O)c2ccc(Cl)cc2Cl)c(O)c2ccccc21	.	54.8	.	.	.	.	74.8	.	.
CNC(=O)NC(=O)CSc1ccc(S(=O)(=O)N(C)C2CCCCC2)cn1	.	.	.	.	/	/	/	/	/
CC1=NN(C(=O)c2ccc(Br)cc2)C(O)(C(F)(F)OC(F)(F)F)C1 (stereo not drawn)	.	51	.	.	.	.	50	/	/
CCOc1ccc(-n2c(-c3ccccc3)c[nH]c2=S)cc1	.	59	.	.	.	.	58	.	.
CC(Oc1ccccc1)C(=O)N1CCC2(CC1)Oc1ccc(Cl)cc1C(=O)C21CC(c2ccccc2)=NO1 (stereo not drawn)	.	.	.	.	/	/	/	/	/
Cc1c(/C(Cc2ccccc2)=N/O)c2ccccc2n1C	.	56.4	.	.	.	.	60.8	51.5	52.8
S=C(NCCc1ccccc1)Nc1ccc(Cl)cc1	.	.	.	.	.	.	/	/	/
CCCCN1C(=O)/C(=C/C=C2\SCCN2C)SC1=S	.	58	.	.	.	.	.	64	65
CC(C)(C)c1ccc(C(=O)Nc2cccc(-n3cnnn3)c2)cc1	.	52.3	.	.	.	.	65.0	58.1	.
Cc1ccc(S(=O)(=O)N(C)/N=C/c2ccc(N(C)C)cc2)cc1	.	51.0	.	.	.	.	54.1	.	.
CC(C)CC(=O)Nc1cc2c3c(c1)C(C)C(=O)N3CCC2 (stereo not drawn)	.	.	.	.	.	.	/	/	/
O=C(COC(=O)c1nc(Cl)ccc1Cl)NCc1cccs1	.	.	.	.	.	/	/	/	/
CC(Sc1cccc[n+]1[O-])C(=O)NC1CCCCC1C (stereo not drawn)	.	.	.	.	.	/	/	/	/
CCCNC(=O)c1cc2c3ccccc3n(C)c2s1	.	50.9	.	.	.	.	49.8	.	.
CCc1ccccc1NC(=O)CC1CS(=O)(=O)CC1CC(=O)Nc1ccccc1CC (stereo not drawn)	.	.	.	.	.	.	/	/	/
N#Cc1ccsc1NC(=O)c1ccc(Cl)c([N+](=O)[O-])c1	.	77.9	.	.	.	.	81.3	/	/
COc1cccc(CNC(=O)c2ccc(NS(=O)(=O)c3ccc4[nH]c(=O)[nH]c4c3)cc2)c1	.	.	.	.	.	/	/	/	/
CCc1ccc(N=Nc2ccc(O)c3[nH]cnc23)cc1	.	50.9	.	.	.	/	.	.	.
CCc1nc(SCc2cccnc2)c2c(=O)n(C)c(=O)n(C)c2n1	.	53	.	.	.	/	68	58	.
